# Laboratory results reported in PubChem BioAssay (NCI).
# This is part of a sample that, as a whole, favours compounds with a hit. Of some 83,000 tested, about 20% had one in any assay.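 Values shown are percent growth following 48 h exposure of cells in 96-well plates to a single concentration of compound; below 10 was considered active.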 Values without a mark were called inactive. Calls of active or inactive are those of the source.
# Test system: HL-60(TB) leukemia
# Assay: NCI-60 one-dose screen, 48 h (100 = growth as untreated, 0 = no growth, -100 = all killed)
# Settings: 10 µM unless noted
row,Compound,growth
1,C=C(c1ccc(C(=O)O)c(F)c1)c1cc2c(cc1C)C(C)(C)C=CC2(C)C,86.3%
2,Clc1ncnc2scc(C3COc4ccccc4O3)c12 (stereo not given),102%
3,Cc1ccc(N2C(=O)CCC2=O)cc1,104%
4,CCN1CCN(C(=O)[C@]23CCC(C)(C)C[C@@H]2C2=CC[C@@H]4[C@@]5(C)C/C(=C/c6cccnc6)C(=O)C(C)(C)[C@@H]5CC[C@@]4(C)[C@]2(C)CC3)CC1,-37.3% (active)
5,COc1ccc(-n2c(C)cc(-c3ccccc3)c2C)cc1,23.2%
6,Nc1ccc(C2=Nc3cccc4cccc(c34)S2)cc1,76.7%
7,N#Cc1c(N)n2c(nc1=Nc1ccc(Cl)cc1)sc1cc(Cl)ccc12,117%
8,N#Cc1c(-c2ccccc2)cc(-c2ccccc2)n(CCCC(=O)O)c1=O,103%
9,CCCCCCCCCCCCCCCCCCNC(=O)[C@H]1CSC(c2ccc(OC)cc2O)N1 (stereo not given in full),34.4%
10,O=C(Nc1ccncc1)C(=O)c1cn(S(=O)(=O)c2cccc(F)c2)c2ccccc12,-9.88% (active)
11,Nn1c(SCC(=O)Nc2cc(Cl)c(Cl)cc2Cl)nnc1-c1cc(F)c(Cl)cc1Cl,92%
12,O=[N+]([O-])c1ccccc1CN1CCCCC1,101%
13,NC(=O)c1c(Nc2ccccc2)nn2cc(-c3nc4ccccc4s3)c(N)nc12,101%
14,CCN(CC)CCNc1ncnc2c1cnn2-c1ccc(Cl)cc1,39.1%
15,COc1ccc2nc(NC(=O)/C(=C/c3cc(OC)c(OC)c(OC)c3)c3ccc(OC)c(OC)c3)sc2c1,94.5%
